According to ChEMBL document CHEMBL2218924, “A broad activity screen in support of a chemogenomic map for kinase signalling research and drug discovery” (Biochem J, 2013):

Legend:
[1] = biological target: T1, Serine/threonine-protein kinase 3 (Homo sapiens) (UniProt Q13188); conditions: at 1 µM
T1 sequence (whole entry): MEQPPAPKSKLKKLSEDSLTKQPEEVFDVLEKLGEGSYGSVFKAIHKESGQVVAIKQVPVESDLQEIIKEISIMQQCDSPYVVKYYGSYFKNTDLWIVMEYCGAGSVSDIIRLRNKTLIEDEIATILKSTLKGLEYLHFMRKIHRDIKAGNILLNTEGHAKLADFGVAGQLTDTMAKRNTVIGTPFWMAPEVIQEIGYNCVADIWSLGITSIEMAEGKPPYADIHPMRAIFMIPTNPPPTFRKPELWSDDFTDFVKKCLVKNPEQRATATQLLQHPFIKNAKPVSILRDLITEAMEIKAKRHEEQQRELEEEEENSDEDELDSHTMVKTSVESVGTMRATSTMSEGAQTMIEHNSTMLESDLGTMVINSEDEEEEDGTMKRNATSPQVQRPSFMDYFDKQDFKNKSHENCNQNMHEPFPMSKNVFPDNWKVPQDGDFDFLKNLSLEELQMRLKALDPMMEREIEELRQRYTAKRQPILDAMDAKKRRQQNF

[2] = biological target: T1, Serine/threonine-protein kinase 3 (Homo sapiens); conditions: at 10 µM
[3] = biological target: Serine/threonine-protein kinase 24 (Homo sapiens) (UniProt Q9Y6E0); conditions: at 1 µM
[4] = biological target: Serine/threonine-protein kinase 24 (Homo sapiens) (UniProt Q9Y6E0); conditions: at 10 µM
[5] = biological target: T2, Tyrosine-protein kinase Mer (Homo sapiens) (UniProt Q12866); conditions: at 1 µM
T2 sequence (whole entry): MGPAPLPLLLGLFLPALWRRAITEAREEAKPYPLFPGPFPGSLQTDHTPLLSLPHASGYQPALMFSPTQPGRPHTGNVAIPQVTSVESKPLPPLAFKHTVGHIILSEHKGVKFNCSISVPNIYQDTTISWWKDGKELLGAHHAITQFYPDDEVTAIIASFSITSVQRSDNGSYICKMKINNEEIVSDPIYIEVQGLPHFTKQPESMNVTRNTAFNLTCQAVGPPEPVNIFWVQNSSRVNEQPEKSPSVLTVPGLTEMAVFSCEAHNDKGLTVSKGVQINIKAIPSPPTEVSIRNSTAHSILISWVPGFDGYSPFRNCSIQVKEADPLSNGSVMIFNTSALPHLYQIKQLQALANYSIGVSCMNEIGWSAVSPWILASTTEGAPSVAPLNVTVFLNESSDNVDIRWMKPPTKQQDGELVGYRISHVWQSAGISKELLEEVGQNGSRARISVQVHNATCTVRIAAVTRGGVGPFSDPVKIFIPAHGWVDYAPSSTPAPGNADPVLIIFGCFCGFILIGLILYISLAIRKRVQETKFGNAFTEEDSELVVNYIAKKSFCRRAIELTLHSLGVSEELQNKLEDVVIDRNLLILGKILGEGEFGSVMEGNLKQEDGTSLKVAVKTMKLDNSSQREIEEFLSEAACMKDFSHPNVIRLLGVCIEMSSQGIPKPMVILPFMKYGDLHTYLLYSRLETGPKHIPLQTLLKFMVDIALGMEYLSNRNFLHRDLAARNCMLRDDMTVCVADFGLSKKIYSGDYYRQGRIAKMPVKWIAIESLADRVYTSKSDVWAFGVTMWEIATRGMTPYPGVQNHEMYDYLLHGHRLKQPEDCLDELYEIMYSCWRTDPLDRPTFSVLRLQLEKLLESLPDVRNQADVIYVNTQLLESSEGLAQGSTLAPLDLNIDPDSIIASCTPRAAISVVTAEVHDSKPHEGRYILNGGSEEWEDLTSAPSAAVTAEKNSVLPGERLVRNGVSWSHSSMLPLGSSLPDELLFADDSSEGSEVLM

[6] = biological target: T2, Tyrosine-protein kinase Mer (Homo sapiens); conditions: at 10 µM
[7] = biological target: Hepatocyte growth factor receptor (Homo sapiens) (UniProt P08581); conditions: at 1 µM
[8] = biological target: Hepatocyte growth factor receptor (Homo sapiens) (UniProt P08581); conditions: at 10 µM
[9] = biological target: MAP kinase-interacting serine/threonine-protein kinase 2 (Homo sapiens) (UniProt Q9HBH9); conditions: at 1 µM
[10] = biological target: MAP kinase-interacting serine/threonine-protein kinase 2 (Homo sapiens) (UniProt Q9HBH9); conditions: at 10 µM
[11] = biological target: T3, Muscle, skeletal receptor tyrosine-protein kinase (Homo sapiens) (UniProt O15146); conditions: at 1 µM
T3 sequence (whole entry): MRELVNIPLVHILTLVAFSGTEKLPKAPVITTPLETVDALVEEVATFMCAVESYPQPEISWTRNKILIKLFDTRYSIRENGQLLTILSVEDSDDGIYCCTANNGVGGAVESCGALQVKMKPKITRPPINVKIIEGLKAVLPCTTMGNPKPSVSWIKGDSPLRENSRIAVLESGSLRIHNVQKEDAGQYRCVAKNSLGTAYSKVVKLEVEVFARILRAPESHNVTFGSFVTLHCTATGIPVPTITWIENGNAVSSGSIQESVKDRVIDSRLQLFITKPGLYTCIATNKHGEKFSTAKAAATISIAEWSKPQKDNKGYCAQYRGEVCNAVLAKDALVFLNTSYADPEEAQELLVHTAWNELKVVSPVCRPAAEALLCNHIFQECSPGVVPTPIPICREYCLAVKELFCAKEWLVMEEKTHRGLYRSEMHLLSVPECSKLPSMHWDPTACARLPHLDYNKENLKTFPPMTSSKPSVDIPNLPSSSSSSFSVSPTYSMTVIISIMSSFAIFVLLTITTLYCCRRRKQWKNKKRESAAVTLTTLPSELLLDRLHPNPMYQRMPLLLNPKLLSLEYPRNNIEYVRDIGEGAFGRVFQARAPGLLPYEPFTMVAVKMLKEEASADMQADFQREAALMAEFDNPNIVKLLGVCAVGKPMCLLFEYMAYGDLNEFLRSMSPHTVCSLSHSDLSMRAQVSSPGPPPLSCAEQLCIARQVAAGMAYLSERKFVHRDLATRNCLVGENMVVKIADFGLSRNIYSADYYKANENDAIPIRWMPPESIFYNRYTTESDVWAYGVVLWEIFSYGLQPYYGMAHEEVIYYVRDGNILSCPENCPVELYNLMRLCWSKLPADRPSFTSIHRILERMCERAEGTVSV

[12] = biological target: T3, Muscle, skeletal receptor tyrosine-protein kinase (Homo sapiens); conditions: at 10 µM
[13] = biological target: T4, Serine/threonine-protein kinase Nek11 (Homo sapiens) (UniProt Q8NG66); conditions: at 1 µM
T4 sequence (whole entry): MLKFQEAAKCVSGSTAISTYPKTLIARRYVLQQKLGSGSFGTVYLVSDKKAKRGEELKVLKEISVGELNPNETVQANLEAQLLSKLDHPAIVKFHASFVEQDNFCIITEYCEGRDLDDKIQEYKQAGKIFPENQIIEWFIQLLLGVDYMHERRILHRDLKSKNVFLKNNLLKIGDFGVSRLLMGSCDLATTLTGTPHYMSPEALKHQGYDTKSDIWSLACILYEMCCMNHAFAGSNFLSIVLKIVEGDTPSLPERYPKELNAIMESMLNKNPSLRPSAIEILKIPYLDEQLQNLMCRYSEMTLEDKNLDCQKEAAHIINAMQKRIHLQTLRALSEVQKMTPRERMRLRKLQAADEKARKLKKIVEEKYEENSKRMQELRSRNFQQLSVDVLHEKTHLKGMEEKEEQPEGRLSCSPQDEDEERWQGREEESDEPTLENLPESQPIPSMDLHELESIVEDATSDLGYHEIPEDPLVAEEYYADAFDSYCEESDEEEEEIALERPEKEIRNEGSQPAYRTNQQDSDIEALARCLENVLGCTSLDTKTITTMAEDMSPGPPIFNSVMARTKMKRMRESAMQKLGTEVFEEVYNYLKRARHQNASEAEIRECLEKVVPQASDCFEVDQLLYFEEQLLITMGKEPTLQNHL

[14] = biological target: T4, Serine/threonine-protein kinase Nek11 (Homo sapiens); conditions: at 10 µM
[15] = biological target: T5, Serine/threonine-protein kinase Nek2 (Homo sapiens) (UniProt P51955); conditions: at 1 µM
T5 sequence (whole entry): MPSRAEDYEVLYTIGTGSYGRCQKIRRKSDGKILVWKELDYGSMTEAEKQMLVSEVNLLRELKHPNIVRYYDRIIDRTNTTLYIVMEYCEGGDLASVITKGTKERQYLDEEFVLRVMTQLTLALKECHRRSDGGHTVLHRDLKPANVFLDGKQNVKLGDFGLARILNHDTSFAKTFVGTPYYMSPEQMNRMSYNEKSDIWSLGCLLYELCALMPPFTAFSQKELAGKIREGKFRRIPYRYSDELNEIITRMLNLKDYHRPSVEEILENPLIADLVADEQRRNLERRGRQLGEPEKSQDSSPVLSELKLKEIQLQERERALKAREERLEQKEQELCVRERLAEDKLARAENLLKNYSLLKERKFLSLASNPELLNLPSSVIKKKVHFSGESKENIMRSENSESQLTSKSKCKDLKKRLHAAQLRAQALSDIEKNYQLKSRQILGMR

[16] = biological target: T5, Serine/threonine-protein kinase Nek2 (Homo sapiens); conditions: at 10 µM
[17] = biological target: T6, Serine/threonine-protein kinase Nek3 (Homo sapiens) (UniProt P51956); conditions: at 1 µM
T6 sequence (whole entry): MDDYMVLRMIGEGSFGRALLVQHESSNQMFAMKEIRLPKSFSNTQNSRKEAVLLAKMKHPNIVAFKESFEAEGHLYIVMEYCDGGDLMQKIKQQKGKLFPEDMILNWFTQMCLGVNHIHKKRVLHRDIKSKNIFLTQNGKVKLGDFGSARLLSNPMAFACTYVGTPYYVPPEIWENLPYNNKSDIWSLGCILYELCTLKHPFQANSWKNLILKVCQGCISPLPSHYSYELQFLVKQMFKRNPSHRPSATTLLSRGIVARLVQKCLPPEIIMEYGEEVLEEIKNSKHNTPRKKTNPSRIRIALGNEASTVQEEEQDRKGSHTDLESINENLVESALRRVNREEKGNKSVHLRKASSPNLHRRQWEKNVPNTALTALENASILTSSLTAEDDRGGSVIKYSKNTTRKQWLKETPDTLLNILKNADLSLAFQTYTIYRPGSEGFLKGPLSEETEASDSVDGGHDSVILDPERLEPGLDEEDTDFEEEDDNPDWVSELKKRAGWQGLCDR

[18] = biological target: T6, Serine/threonine-protein kinase Nek3 (Homo sapiens); conditions: at 10 µM
[19] = biological target: Serine/threonine-protein kinase tousled-like 2 (Homo sapiens) (UniProt Q86UE8); conditions: at 1 µM
[20] = biological target: Serine/threonine-protein kinase tousled-like 2 (Homo sapiens) (UniProt Q86UE8); conditions: at 10 µM

Sequence of MAP kinase-interacting serine/threonine-protein kinase 2 (Homo sapiens) (Q9HBH9 whole entry, looked up): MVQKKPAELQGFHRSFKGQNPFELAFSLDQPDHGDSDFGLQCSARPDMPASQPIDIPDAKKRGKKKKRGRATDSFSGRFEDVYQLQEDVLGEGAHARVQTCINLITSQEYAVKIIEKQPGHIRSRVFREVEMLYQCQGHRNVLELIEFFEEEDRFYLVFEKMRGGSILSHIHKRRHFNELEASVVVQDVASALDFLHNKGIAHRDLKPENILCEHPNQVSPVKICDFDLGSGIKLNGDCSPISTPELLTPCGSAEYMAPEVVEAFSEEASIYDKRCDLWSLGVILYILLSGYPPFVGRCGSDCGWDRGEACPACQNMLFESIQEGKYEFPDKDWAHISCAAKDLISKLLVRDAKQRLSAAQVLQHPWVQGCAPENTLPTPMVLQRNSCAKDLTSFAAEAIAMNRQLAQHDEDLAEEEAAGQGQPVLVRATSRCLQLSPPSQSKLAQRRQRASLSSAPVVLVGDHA
Sequence of Serine/threonine-protein kinase tousled-like 2 (Homo sapiens) (Q86UE8 whole entry, looked up): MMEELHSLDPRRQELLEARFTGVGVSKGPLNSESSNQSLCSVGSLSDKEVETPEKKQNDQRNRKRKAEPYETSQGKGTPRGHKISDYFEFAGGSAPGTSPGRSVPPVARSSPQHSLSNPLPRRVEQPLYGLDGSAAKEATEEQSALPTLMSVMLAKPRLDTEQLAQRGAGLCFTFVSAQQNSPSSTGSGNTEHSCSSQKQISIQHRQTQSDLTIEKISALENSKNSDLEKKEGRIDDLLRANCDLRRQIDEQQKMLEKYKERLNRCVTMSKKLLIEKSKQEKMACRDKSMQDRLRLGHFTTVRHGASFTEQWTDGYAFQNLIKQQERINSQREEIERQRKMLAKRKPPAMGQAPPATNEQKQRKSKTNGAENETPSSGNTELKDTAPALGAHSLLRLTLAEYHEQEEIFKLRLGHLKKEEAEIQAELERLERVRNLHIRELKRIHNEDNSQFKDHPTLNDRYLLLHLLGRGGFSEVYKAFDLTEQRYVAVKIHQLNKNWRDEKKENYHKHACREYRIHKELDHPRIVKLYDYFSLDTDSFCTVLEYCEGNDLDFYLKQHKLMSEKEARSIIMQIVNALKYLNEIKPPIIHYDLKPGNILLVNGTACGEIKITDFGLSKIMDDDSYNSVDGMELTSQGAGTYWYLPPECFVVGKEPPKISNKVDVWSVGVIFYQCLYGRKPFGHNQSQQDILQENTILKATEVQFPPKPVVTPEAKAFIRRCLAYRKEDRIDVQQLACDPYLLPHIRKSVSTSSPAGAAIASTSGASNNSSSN
Sequence of Serine/threonine-protein kinase 24 (Homo sapiens) (Q9Y6E0 whole entry, looked up): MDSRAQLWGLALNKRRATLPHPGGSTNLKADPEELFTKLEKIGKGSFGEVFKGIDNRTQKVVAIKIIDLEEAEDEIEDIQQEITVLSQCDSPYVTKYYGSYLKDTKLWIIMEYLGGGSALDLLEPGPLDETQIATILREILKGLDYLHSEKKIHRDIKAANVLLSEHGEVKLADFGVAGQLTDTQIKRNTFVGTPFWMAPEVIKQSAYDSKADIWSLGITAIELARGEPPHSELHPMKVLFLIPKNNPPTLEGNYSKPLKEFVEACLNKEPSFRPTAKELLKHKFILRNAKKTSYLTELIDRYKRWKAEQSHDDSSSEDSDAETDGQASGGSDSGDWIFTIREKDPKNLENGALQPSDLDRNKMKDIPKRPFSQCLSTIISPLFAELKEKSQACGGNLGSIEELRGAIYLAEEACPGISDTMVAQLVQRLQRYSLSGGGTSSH
Sequence of Hepatocyte growth factor receptor (Homo sapiens) (P08581 whole entry): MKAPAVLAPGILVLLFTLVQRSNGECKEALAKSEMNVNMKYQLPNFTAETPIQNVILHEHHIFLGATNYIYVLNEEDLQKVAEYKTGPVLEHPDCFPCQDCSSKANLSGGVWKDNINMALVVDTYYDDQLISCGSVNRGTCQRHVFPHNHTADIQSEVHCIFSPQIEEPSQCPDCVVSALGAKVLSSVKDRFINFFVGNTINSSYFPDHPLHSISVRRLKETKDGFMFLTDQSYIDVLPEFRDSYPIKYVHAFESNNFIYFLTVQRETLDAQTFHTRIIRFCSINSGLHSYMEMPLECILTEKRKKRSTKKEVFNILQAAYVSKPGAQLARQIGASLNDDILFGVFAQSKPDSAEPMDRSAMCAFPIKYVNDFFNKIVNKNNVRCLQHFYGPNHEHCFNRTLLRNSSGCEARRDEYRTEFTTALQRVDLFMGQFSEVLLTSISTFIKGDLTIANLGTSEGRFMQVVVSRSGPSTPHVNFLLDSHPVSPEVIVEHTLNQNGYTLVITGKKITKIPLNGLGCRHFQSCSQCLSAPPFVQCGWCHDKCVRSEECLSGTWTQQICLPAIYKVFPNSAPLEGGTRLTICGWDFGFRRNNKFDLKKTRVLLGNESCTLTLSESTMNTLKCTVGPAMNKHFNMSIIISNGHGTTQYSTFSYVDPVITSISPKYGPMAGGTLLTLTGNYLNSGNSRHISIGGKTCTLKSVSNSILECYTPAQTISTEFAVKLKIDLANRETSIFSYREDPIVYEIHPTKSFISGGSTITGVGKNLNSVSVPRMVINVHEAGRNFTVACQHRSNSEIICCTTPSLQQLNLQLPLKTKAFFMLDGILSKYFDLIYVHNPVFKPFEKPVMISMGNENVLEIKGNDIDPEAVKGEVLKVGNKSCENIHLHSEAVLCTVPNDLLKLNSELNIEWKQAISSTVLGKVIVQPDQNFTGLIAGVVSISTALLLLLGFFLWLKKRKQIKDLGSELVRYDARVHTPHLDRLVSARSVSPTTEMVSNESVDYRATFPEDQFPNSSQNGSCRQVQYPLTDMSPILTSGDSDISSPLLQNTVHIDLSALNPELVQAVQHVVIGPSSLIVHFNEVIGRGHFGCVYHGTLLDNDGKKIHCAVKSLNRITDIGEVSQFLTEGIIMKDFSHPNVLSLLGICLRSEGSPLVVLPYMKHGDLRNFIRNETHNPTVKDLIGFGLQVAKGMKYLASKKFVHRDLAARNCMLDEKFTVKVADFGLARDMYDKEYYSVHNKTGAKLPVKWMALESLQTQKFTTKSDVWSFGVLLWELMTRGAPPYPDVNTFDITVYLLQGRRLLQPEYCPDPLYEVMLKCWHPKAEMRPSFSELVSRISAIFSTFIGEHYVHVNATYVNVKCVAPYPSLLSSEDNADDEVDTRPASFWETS

| SMILES | residual activity [1] [%] | residual activity [2] [%] | residual activity [3] [%] | residual activity [4] [%] | residual activity [5] [%] | residual activity [6] [%] | residual activity [7] [%] | residual activity [8] [%] | residual activity [9] [%] | residual activity [10] [%] | residual activity [11] [%] | residual activity [12] [%] | residual activity [13] [%] | residual activity [14] [%] | residual activity [15] [%] | residual activity [16] [%] | residual activity [17] [%] | residual activity [18] [%] | residual activity [19] [%] | residual activity [20] [%] |
| --- | --- | --- | --- | --- | --- | --- | --- | --- | --- | --- | --- | --- | --- | --- | --- | --- | --- | --- | --- | --- |
| Cc1nc2cc3nc(-c4cccs4)cnc3cc2n1C | 107 | 87 | 90 | 96 | 103 | 41 | 128 | 91 | 84 | 37 | 102 | 55 | 93 | 102 | 87 | 103 | 114 | 104 | 107 | 83 |
| COc1cccc(-c2cc(=O)c3ccccc3o2)c1N | 97 | 98 | 91 | 89 | 96 | 101 | 117 | 116 | 107 | 113 | 104 | 97 | 64 | 78 | 98 | 102 | 93 | 101 | 98 | 101 |
| COc1ccc(OC)c2c(=S)c3ccccc3[nH]c12 | 96 | 93 | 80 | 85 | 99 | 85 | 118 | 119 | 97 | 77 | 89 | 85 | 70 | 54 | 98 | 95 | 74 | 91 | 84 | 87 |
| CC(C)n1cnc2c(NCc3ccccc3)nc(NCCCO)nc21 | 111 | 99 | 77 | 69 | 98 | 82 | 101 | 79 | 90 | 80 | 82 | 86 | 57 | 72 | 96 | 82 | 85 | 99 | 96 | 89 |
| Cc1ccc(S(=O)(=O)/C=C/C#N)cc1 | 99 | 95 | 86 | 88 | 101 | 108 | 96 | 123 | 98 | 101 | 85 | 96 | 72 | 81 | 97 | 90 | 90 | 98 | 87 | 89 |
| O=c1cc(-c2cccc3c2Sc2ccccc2S3)oc(N2CCOCC2)c1 | 92 | 93 | 98 | 81 | 99 | 89 | 106 | 120 | 100 | 94 | 106 | 96 | 93 | 64 | 96 | 92 | 92 | 99 | 96 | 96 |
